Assay outcomes as filed in PubChem.
JMJD2A Tudor inh = blocks the human JMJD2A Tudor domain; Potency, µM (titrated, usually from 114 µM), actives largely listed as inhibitors; AlphaScreen JMJD2A-Tudor / H3K4me3 peptide binding; O75164; hit rate 4.4% among 390,000; also: nearly all actives have a fitted effect of over 50% in size
BAZ2B block = blocks human BAZ2B | Q9UIF8 | AlphaScreen BAZ2B-H3K14Ac peptide displacement | Potency, µM (highest dose often 114 µM), hits mostly inhibitors | hit rate 4.4% among 360,000 | AID 504333; also: nearly all actives have a fitted effect of over 60% in size
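BAZ2B (50 nM) with biotin-H3(5-23)K14Ac peptide (50 nM) in PBS pH 7.4, 0.01% Tween-20, preformed 30 min, then compound 30 min at room temperature; top concentration 110uM. AlphaScreen streptavidin donor/nickel chelate acceptor beads (10 ug/mL final), 20 min dark, signal read.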
Sfp inh = Sfp phosphopantetheinyl transferase inhibition; Q9F4F7; Biochemical Sfp PPTase activity, qHTS; Potency, µM, usual class: inhibitors; hit rate 3.5% among 310,000; AID 1490;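 also: the enzyme is Sfp with the accession as filed and its product quenches rhodamine fluorescence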
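After 15 min at room temperature with compound, 15 nM Sfp received 5 uM rhodamine-CoA plus 12.5 uM BHQ-2-ybbR (50 mM Hepes pH 7.6, 10 mM MgCl2). Rate came from the fluorescence difference over 30 min, ex 525/em 598 nm.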
HP1b chromo inh = blocks HP1-beta chromodomain binding to methylated histone tails; Potency, µM (highest dose often 114 µM), usual class: inhibitors; hit rate 0.56% among 390,000; AlphaScreen HP1-beta / biotin-H3K9me3 peptide binding; also: nearly all actives have a fitted effect of over 70% in size
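HP1-beta protein (50 nM final) preincubated 30 min at room temperature with biotinylated H3(1-18)K9me3 peptide (50 nM) in PBS pH 7.4, 0.01% Tween-20, then compound added for 30 min. AlphaScreen streptavidin donor/nickel chelate acceptor beads (10 ug/mL final), 30 min dark, luminescence read.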
G9a block = G9a (human) methyltransferase inhibition. Q96KQ7. G9a H3K9 monomethylation, AlphaScreen, 2 h. Potency, µM (highest dose often 102 µM), hits mostly inhibitors. hit rate 8.8% among 350,000; also: nearly all actives have a fitted effect of over 75% in size
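AlphaScreen detection with an anti-monomethyl H3K9 antibody quantified product after a 2 h room-temperature reaction containing 500 nM biotinylated H3K9 peptide, 20 µM SAM and 20 nM enzyme, which had been preincubated 15 min with compound.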
Each line names hits and unclear results; the compound was inactive in the other large screens. A selection: hits, their analogues and other compounds. The true share with any hit is near 12%. Calls follow the shape of the dose curve; as a rule, active = well fitted curve in the direction sought with a large enough effect; inconclusive = small, poorly fitted or top-dose-only effect, or another doubt; inactive = no such curve, though single readings can be large; an effect the other way counts as inactive or inconclusive.

CC(C)(C)Nc1nc(-c2ccc3c(c2)CCN3C(=O)C2CC2)cs1	JMJD2A Tudor inh inconclusive, BAZ2B block inconclusive, HP1b chromo inh inconclusive, G9a block 40µM
CCOc1ccc(NCc2nnc(SCc3ccc(Cl)cc3)n2-c2ccccc2)cc1	JMJD2A Tudor inh 22µM, BAZ2B block 14µM, HP1b chromo inh inconclusive, G9a block 25µM
Clc1ccc(-c2csc(Nc3cccnc3)n2)cc1	G9a block inconclusive
COc1ccc(S(=O)(=O)N(CC(=O)N2CCN(C)CC2)c2ccc(C)cc2)cc1Br	HP1b chromo inh inconclusive
CCOC(=O)c1oc2ccc(OC)cc2c1NC(=O)CN1CCN(C)CC1	none
Cc1oc2c(c1C(=O)O)C(=O)c1ccccc1C2=O	Sfp inh inconclusive, G9a block 10µM
COc1ccc2c(CNC3CCCC3)c(C(=O)O)n(Cc3ccccc3C)c2c1	none (no result: Sfp inh)
COc1cc([N+](=O)[O-])ccc1NC(=O)CSc1ccccn1	none (no result: JMJD2A Tudor inh, HP1b chromo inh)
CCN(CC)CCN1C(=O)C(=O)/C(=C(/O)c2ccc(F)cc2)C1c1ccncc1 (configuration not stated)	none
O=[N+]([O-])c1ccccc1Nc1nc(-c2cccnc2)cs1	JMJD2A Tudor inh 35µM, BAZ2B block 14µM, HP1b chromo inh inconclusive, G9a block inconclusive
Cc1ccc(Cl)cc1NC(=O)N1CCC(CN2CCCCCC2)CC1	none (no result: Sfp inh)
COc1cc(OC)c(OC)cc1CN1CCC(O)CC1	JMJD2A Tudor inh 17.8µM, BAZ2B block inconclusive, HP1b chromo inh inconclusive, G9a block inconclusive
O=C(Cc1ccccc1F)Nc1cccc2cccnc12	none
O=C(NCCS(=O)(=O)N1CCN(c2ccccc2F)CC1)c1ccccc1C(F)(F)F	none (no result: Sfp inh)
COc1c(O)c(O)cc2c1oc1c3cc(C)ccc3oc(=O)c21	Sfp inh 79.4µM (no result: JMJD2A Tudor inh, BAZ2B block, HP1b chromo inh, G9a block)
Cc1cc2nc3c(=O)n(CCc4ccccc4)c(=O)[nH]c3nc2cc1N	Sfp inh 7.9µM
CCn1nc(NC(=O)Cc2ccc(OC)cc2)c2cc3cc(C)ccc3nc21	G9a block 44.7µM
CSc1nc(N2CCN(CCO)CC2)c2sc3nc(-c4ccco4)c4c(c3c2n1)CCC4	none (no result: JMJD2A Tudor inh, BAZ2B block, HP1b chromo inh)
COc1ccc(OC)c(C(=O)c2ccc(C(=O)c3cc(OC)ccc3OC)cc2)c1	Sfp inh inconclusive
CC(C)C(=O)Nc1cccc(COc2ccccc2CN(Cc2ccccc2)C(=O)OC(C)(C)C)c1	none (no result: BAZ2B block, Sfp inh, G9a block)
CNc1oc(-c2ccc(F)cc2)nc1S(=O)(=O)c1ccccc1	G9a block 44.7µM
Cc1ccc(C)c(NC(=O)CSc2nc3nccnc3c(=O)n2CCc2c[nH]c3ccccc23)c1	none (no result: Sfp inh)
CCCCCC/C=C/c1ccc(C2C3C=CCC(C)C3C(=O)N2Cc2ccccc2)c(F)c1 (configuration not stated)	none (no result: BAZ2B block, G9a block)
Cc1ccc(-c2ccc(SCC(=O)c3ccccc3)nn2)cc1	G9a block 35µM
O=C(O)Cc1sc(Nc2ccc(F)cc2)nc1-c1cccs1	JMJD2A Tudor inh inconclusive, BAZ2B block inconclusive, Sfp inh 22µM, HP1b chromo inh inconclusive, G9a block 8.9µM
CC1=C(C(=O)OCc2ccccc2)C(c2ccc(Cl)cc2Cl)NC(=O)N1CCCC(=O)O (configuration not stated)	Sfp inh inconclusive, G9a block 56µM
O=[N+]([O-])c1ccc(Nc2ccc(N3CCOCC3)cc2)c([N+](=O)[O-])c1	JMJD2A Tudor inh inconclusive, BAZ2B block 11.2µM, HP1b chromo inh 31.6µM, G9a block 22.4µM
N#CC1=C(N)Oc2n[nH]c(-c3ccc(F)cc3)c2C1c1cccnc1 (configuration not stated)	G9a block inconclusive
Cc1cccc(CN(C(=S)Nc2c(C)cccc2C)c2cccnc2)c1	BAZ2B block 79µM, G9a block inconclusive
O=C1NN(c2ccccc2)C(=O)/C1=C\c1ccc(-c2cc([N+](=O)[O-])ccc2O)o1	JMJD2A Tudor inh 50.1µM, BAZ2B block 31.6µM, Sfp inh 79.4µM, HP1b chromo inh 44.7µM (no result: G9a block)
Cc1ccc(NC(=O)Nc2cccs2)c(Cl)c1	none
COc1ccccc1N1CCN(/N=C\c2cccnc2)CC1	JMJD2A Tudor inh inconclusive, BAZ2B block 79µM, Sfp inh inconclusive, G9a block 40µM
Cc1cccc(C(C)C)c1NC(=O)C1CN(S(=O)(=O)c2ccccc2)CCN1S(=O)(=O)c1ccccc1 (configuration not stated)	G9a block 71µM
CCOC(=O)c1cc(S(=O)(=O)N2CCN(c3ccc(OC)cc3)CC2)[nH]n1	G9a block inconclusive (no result: Sfp inh)
Cc1cccc(NC(=O)c2ccc(-n3c(C)nnc3C)cc2)c1	none (no result: Sfp inh)
COc1ccc(N2Cc3ccccc3C2=NC(=O)c2cncc(Br)c2)cc1	JMJD2A Tudor inh inconclusive, G9a block 32µM
CCN(CC)C(=O)C1CCN(CC2CC=CCC2)CC1 (configuration not stated)	JMJD2A Tudor inh 6.3µM, BAZ2B block 56µM, G9a block 13µM
COc1cccc2cc(-c3n[nH]c(=S)n3C)oc12	JMJD2A Tudor inh 7.94µM, G9a block 7.08µM
CCc1ccc(N2CC(C(=O)OCC(=O)Nc3ccccc3C)CC2=O)cc1 (configuration not stated)	none (no result: Sfp inh)
CC(NC(=O)c1ccccc1Cl)C1COc2ccccc2O1 (configuration not stated)	none
COc1ccc2c(c1)c(=O)c(S(=O)(=O)c1ccc(F)cc1)cn2Cc1ccccc1Cl	G9a block inconclusive (no result: Sfp inh)
Cc1ccc(C)n1-c1cc(S(=O)(=O)N2CCOCC2)ccc1N1CCCC1	JMJD2A Tudor inh 79µM, Sfp inh inconclusive, G9a block inconclusive
CCOC(=O)C1C(=O)NC(SCC(N)=O)=C(C#N)C1c1ccccc1OCC (configuration not stated)	JMJD2A Tudor inh inconclusive, Sfp inh 16µM, G9a block 20µM
COc1cccc(C(c2nnnn2CC2CCCO2)N2CCN(C(=O)c3ccco3)CC2)c1OC (configuration not stated)	BAZ2B block inconclusive
CCC1(c2ccc(O)cc2)NC(=O)N(C)C1=O (configuration not stated)	none (no result: JMJD2A Tudor inh, BAZ2B block, HP1b chromo inh, G9a block)
O=C(CC1C(=O)NCCN1Cc1ccccc1C(F)(F)F)NCCN1CCOCC1 (configuration not stated)	G9a block 45µM
CCN1CCN(c2ccc(S(=O)(=O)N3CCCCC3)cc2NC(=O)c2cccc(C)c2[N+](=O)[O-])CC1	G9a block 50µM (no result: Sfp inh)
O=C(CSc1ccc(-c2ccccn2)nn1)N1CCCc2ccccc21	JMJD2A Tudor inh 7.94µM, BAZ2B block 8.91µM, G9a block inconclusive
Fc1cccc(/C=N/Nc2nncc3ccccc23)c1	JMJD2A Tudor inh 20µM
Cc1cc(C(=O)N/N=C/c2ccc(C)o2)c2ccccc2n1	G9a block inconclusive
COc1ccccc1NC(=O)CN1CCN(CC(=O)Nc2ccc(OCc3ccccc3)cc2)CC1	G9a block 35µM
